Measured values as given in PubChem BioAssay (NCATS).
Results filed as inconclusive are left out. Activity calls are given as the source filed them. Calls follow the shape of the dose curve; as a rule, active = well fitted inhibition curve with a large enough effect; inconclusive = small, poorly fitted or top-dose-only effect; inactive = flat fitted curve, though single readings scatter.

Columns and labels:
[1] = Drug repurposing screens with cells derived from glioblastoma tumor samples (AID 1345199); conditions: GBM patient neurospheres viability, ATP luminescence, 48 h; also: nearly all actives have a fitted effect of over 40% in size
Summary of the method: (§1)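 Primary testing used CD133+ neurospheres from four GBM patients, seven concentrations, 48 h exposure and ATP-based viability; confirmation added three slower-growing patient lines.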

astro = control astrocytes; experiment: as above; conditions: viability, ATP luminescence, 48 h; series mostly up to 45.9 µM
Summary of the method: as §1

[2] = at 45.9 µM (top of the series), tumour line B
[3] = at 45.9 µM (top of the series), tumour line D
[4] = at 46.1 µM (top of the series), tumour line C
% is scaled to controls: 0 for no effect and ±100 for the full control effect.

NC(=O)[C@H]1O[C@@H](O)[C@H](O)[C@@H](O)[C@@H]1O
inactive: activity, negative = cell killing [1, 2] -7.58% | activity, negative = cell killing [1, 3] -15.7% | activity, negative = cell killing [1, 4] -23.5% | Potency (astro)

CCCCC/C=C\CCC(=O)N[C@H]1[C@H](Oc2c3cc4cc2Oc2ccc(cc2Cl)[C@@H](O[C@@H]2O[C@H](CO)[C@@H](O)[C@H](O)[C@H]2NC(C)=O)[C@@H]2NC(=O)[C@H](NC(=O)[C@@H]4NC(=O)[C@H]4NC(=O)[C@@H](Cc5ccc(c(Cl)c5)O3)NC(=O)[C@H](N)c3ccc(O)c(c3)Oc3cc(O)cc4c3)c3ccc(O)c(c3)-c3c(O[C@H]4O[C@H](CO)[C@@H](O)[C@H](O)[C@@H]4O)cc(O)cc3[C@@H](C(=O)O)NC2=O)O[C@H](CO)[C@@H](O)[C@@H]1O
inactive: activity, negative = cell killing ([1]; at 20 µM (top of the series), tumour line C) -16.8% | activity, negative = cell killing ([1]; at 21.2 µM (top of the series), tumour line B) -7.38% | activity, negative = cell killing ([1]; at 21.2 µM (top of the series), tumour line D) -14.2% | Potency (astro)

Cc1ccc(C(C)(C)c2ccc(C)cc2)cc1
inactive: activity, negative = cell killing [1, 2] -5.24% | activity, negative = cell killing [1, 3] -1.07% | activity, negative = cell killing [1, 4] -10.1% | Potency (astro)

CCc1ncnc2cc(OC)c(OC)cc12
inactive: activity, negative = cell killing [1, 2] -18.2% | activity, negative = cell killing [1, 3] -1.42% | activity, negative = cell killing [1, 4] -14.3% | Potency (astro)

COc1ccc(/C=C/C(=O)O)cc1
inactive: activity, negative = cell killing [1, 2] 6.24% | activity, negative = cell killing [1, 3] -5.33% | activity, negative = cell killing [1, 4] 9.31% | Potency (astro)

Cc1cccc(Nc2ncccc2C(=O)O)c1C
inactive: activity, negative = cell killing [1, 2] -17.7% | activity, negative = cell killing [1, 3] -8.87% | activity, negative = cell killing [1, 4] -27.1% | Potency (astro)

CC(O)CN(C)C (stereo not drawn)
inactive: activity, negative = cell killing [1, 2] -7.97% | activity, negative = cell killing [1, 3] -11.2% | activity, negative = cell killing [1, 4] -3.25% | Potency (astro)
